From PubChem BioAssay AID743446 (Broad Institute, 2014) come the findings set out here.

Potency and affinity values are given separately. Values without a mark were called inactive. How the calls were made is not given here.

The assay in a line: HEK293 cell cytotoxicity, dose response, cytotoxicity control, plate reader, cherry-picked samples (AID 743446). Conditions: active compounds read low; at 26 µM unless noted.
For `CNC(=O)Oc1cccc(-c2cn3cc(Cl)ccc3n2)c1`, the max activity is 27.7% [at 0.38 µM]. For the molecule `CC(C)(C)n1cc(C(=O)c2ccc3ccccc3c2O)cn1`, the max activity was -8.13%.

Turning to `O=Cc1cn(Cc2cccc([N+](=O)[O-])c2)c2ccccc12`, the max activity is -15.2% [at 12 µM]. Turning to `COC(=O)c1ccc(NC(=O)CSc2nc3ccc(N4C(=O)C5C6C=CC(C6)C5C4=O)cc3s2)cc1` (stereo not given), the max activity was -25.2%.

For the molecule `O=C(O)c1nn(Cc2ccc(Cl)cc2Cl)c2ccccc12`, the max activity was 19.3% [at 0.38 µM].
